The campaign covered roughly 290,000 compounds. About 370 (0.13%) were called active. This is one part of a sample in which actives are shown more often than they occur.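 The calls were made as follows: active = spots per cell inhibited over 60%, with over 100 cells counted and total cytoplasm intensity under 500,000; inconclusive = wells with under 100 cells, flagged as likely toxic; inactive = the rest.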 Potency and affinity values are given separately.
molecular target: G-protein coupled receptor 55 (Homo sapiens) (UniProt Q9Y2T6); assay: GPR55 antagonists blocking LPI-driven arrestin recruitment, primary screen, imaging, U2OS, beta-arrestin-GFP, LPI agonist (AID 2013); conditions: U2OS GPR55 beta-arrestin-GFP translocation imaging, LPI antagonism; at 10 µM; active compounds read high;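 also: U2OS cells stably carrying GPR55 and arrestin-GFP stimulated by 5 µM LPI near EC80; imaged beta-arrestin-GFP aggregate spots per cell after agonist stimulation; plate controls were LPI-stimulated DMSO wells for no effect and DMSO wells without LPI for full effect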
Sequence (Q9Y2T6 whole entry, looked up): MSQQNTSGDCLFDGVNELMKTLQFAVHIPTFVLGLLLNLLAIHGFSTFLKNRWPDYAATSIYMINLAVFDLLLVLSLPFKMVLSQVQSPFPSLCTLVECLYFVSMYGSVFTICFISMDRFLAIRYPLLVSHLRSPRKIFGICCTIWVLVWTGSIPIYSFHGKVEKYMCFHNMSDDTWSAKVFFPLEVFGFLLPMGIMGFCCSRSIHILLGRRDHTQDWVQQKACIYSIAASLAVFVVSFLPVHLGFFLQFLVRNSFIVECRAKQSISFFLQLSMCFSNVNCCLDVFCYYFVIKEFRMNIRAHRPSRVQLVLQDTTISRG

Structure (SMILES) | inhibition
CN(Cc1ccccc1)C(=O)CCC1CCN(C(=O)CC2=CCCCC2)CC1 | 0.7% (inactive)
Clc1ccc(C(c2ccccc2)N2CCNCC2)cc1 (stereo not drawn) | 20% (inactive)
CCOc1ccc(NC(=O)c2c[nH]n3c(=O)cc(C4CCN(C(=O)OC(C)(C)C)CC4)nc23)cc1 | 16.4% (inactive)
Cc1nnc(-c2cccc(Br)c2)c2cn(-c3ccccc3)nc12 | 9.1% (inactive)
COc1ccc(-c2sc(Nc3ccccc3)n[n+]2-c2ccc(F)cc2)c(OC)c1OC | 30% (inactive)
O=C(O)c1cccc(S(=O)(=O)Nc2ccc(OCc3ccccc3)cc2)c1 | 1.6% (inactive)
COc1ccc(Br)cc1S(=O)(=O)Nc1cccc(C)n1 | 9.5% (inactive)
COc1ccc(-n2c(C)cc(C=O)c2C)cc1Cl | 15.8% (inactive)
COc1ccc(-c2c(-c3ccc(O)cc3O)n[nH]c2C)cc1OC | 7% (inactive)
COc1ccc(NS(=O)(=O)c2ccc3nc(COc4ccc(C#N)cc4)[nH]c3c2)cc1 | 6% (inactive)
O=C(NC12CC3CC(CC(C3)C1)C2)c1ccc(-c2ccc(Br)cc2)o1 | 63.8% (active)
COC(=O)c1c(NC(NC(=O)C(C)C)C(Cl)(Cl)Cl)sc2c1CCC2 (stereo not drawn) | -7.5% (inactive)
Cc1noc(C)c1CN(C(=S)NC1CC1)c1ccccc1 | 4.1% (inactive)
CCCN1CNC(=S)N(c2ccccc2OC)C1 | 10% (inactive)
O=C(CSc1nc2ccccc2c(=O)[nH]1)N1CCN(S(=O)(=O)c2ccccc2)CC1 | 2.8% (inactive)
COc1ccc(C(CCN)c2ccc3c(c2)OCO3)cc1 (stereo not drawn) | 12.6% (inactive)
O=C(NCCCN1CCN(c2ccc(F)cc2)CC1)NC12CC3CC(CC(C3)C1)C2 | -1.6% (inactive)
CCOC(=O)N1CCC(=NNC(=O)Cn2ccc(C(F)(F)F)n2)CC1 | -11.4% (inactive)
CN(C)c1cc(Nc2cccc(O)c2)c([N+](=O)[O-])c2nonc12 | -9.3% (inactive)
COC(=O)C1C(C(=O)OC)C1(c1ccccc1)c1ccccc1 (stereo not drawn) | 5.7% (inactive)
N=c1n(Cc2ccccc2)c2ccccc2n1CC(O)COc1ccccc1 (stereo not drawn) | 50.2% (inactive)
COc1ccc(C(=O)NC(=S)Nc2ccccc2N2CCOCC2)cc1Br | 0.4% (inactive)
Cc1ccc(S(=O)(=O)N2CC=C(C(=O)NC3CC3)CC2)cc1 | 17.2% (inactive)
C=CCN1C=CC(=C/C=C(/C#N)C(=O)OCC)C=C1 | 4.5% (inactive)

Structure (SMILES) | inhibition
COCCN1C=C(C(=O)OC)C(c2cc3c(cc2Br)OCO3)C(C(=O)OC)=C1 | 1% (inactive)
CCCCn1c(-c2nn(C)cc2Cl)n[nH]c1=S | 2.5% (inactive)
CCN(Cc1ccccc1)S(=O)(=O)c1ccc(F)cc1 | 15.1% (inactive)
COC(=O)c1sc(NC(=O)c2c(F)cccc2F)c(C#N)c1C | -4.7% (inactive)
CC12CCC(C/C1=N\N=C1\NC(=O)/C(=C\c3ccc(Cl)cc3)S1)C2(C)C (stereo not drawn) | 41.5% (inactive)
Cc1cccc(Cc2cnc(N3C(=N)SC(c4ccccc4)C3=O)s2)c1 (stereo not drawn) | 2.3% (inactive)
Cc1cc(C2(c3ccc(O)c(C)c3)OC(=O)c3ccccc32)ccc1O | 83.2% (active)
COc1ccc(C2c3ccc(O)cc3Oc3ncn(CCN4CCOCC4)c(=N)c32)cc1 (stereo not drawn) | 18.9% (inactive)
Cc1ccc(NC(=O)COC(=O)C2CC3C=CC2C3)cc1S(=O)(=O)N1CCCCC1 (stereo not drawn) | 64.8% (active)
FC(F)(F)COc1ccc(-n2ccnc2)nn1 | -3.5% (inactive)
CC(=O)Nc1ccccc1Oc1ccccc1 | -4.1% (inactive)
CC(=O)C1=C(C)NC(SCC(=O)c2ccc(F)cc2)=C(C#N)C1c1ccco1 (stereo not drawn) | 16.8% (inactive)
COC(=O)c1sc(NC(=O)/C=C/c2ccc(C)cc2)nc1C | 16.9% (inactive)
Cc1ccccc1NC(=O)CSc1nc2ccccc2o1 | -27.6% (inactive)
COc1ccc(NC(C)=O)cc1NC(=O)CN1CCN(CC(=O)Nc2ccccc2Cl)CC1 | 21.6% (inactive)
Cc1ccccc1NC(=O)CSC(N)=O | 1.9% (inactive)
CC1(C(=O)N(Cc2ccccc2)Cc2ccccc2)CC1(Br)Br (stereo not drawn) | 80.9% (active)
Cc1cc(O)c(C(C)C)cc1C1(c2cc(C(C)C)c(O)cc2C)OC(=O)c2ccccc21 | 6.1% (inactive)
COc1ccc2oc(=O)c(C(=O)N3CCN(c4ccc(F)cc4)CC3)cc2c1 | 4.2% (inactive)
CC1CC(C)CN(C(=O)C(C)N(C)CC(=O)Nc2ccc(Cl)cc2)C1 (stereo not drawn) | 12.3% (inactive)
Cc1ccc(C(=O)Nc2ccccc2N2CCCC2)cc1 | -6.2% (inactive)
O=C(NCC(=O)N1CCC2(CC1)NCCc1[nH]cnc12)c1ccc2ccccc2c1 | 15.2% (inactive)
S=c1[nH]nc(CCc2ccc(Cl)cc2)o1 | 9.7% (inactive)
N/C(Cc1cccs1)=N\OC(=O)COc1ccc(Cl)cc1Cl | -3.5% (inactive)

Structure (SMILES) | inhibition
Cc1cc(C)c(C2C(C#N)=C(N)Oc3n[nH]c(C)c32)cc1CN1CCCC1 (stereo not drawn) | 7.5% (inactive)
COc1ccc(OC)c(-n2c(=O)c3ccccc3c3ccccc3c2=O)c1 | 9.4% (inactive)
CC(=O)Nc1ccc(S(=O)(=O)NCC(=O)OCC(=O)N2CCc3ccccc32)cc1 | -1.9% (inactive)
CC1=CC(C)(C)N2C(=O)C3(NCCc4c3[nH]c3ccccc43)c3cc(C)cc1c32 (stereo not drawn) | 6.1% (inactive)
C=CCNC(=O)C1CCC(=O)N1S(=O)(=O)c1ccc(C)cc1 (stereo not drawn) | 9.3% (inactive)
CC(=O)N/C(=N/c1nc(C)cc(C)n1)Nc1ccc(NC(C)=O)cc1 | -4.3% (inactive)
O=C(N/N=C/c1ccc(OC(=O)c2ccccc2Cl)cc1)c1cc(O)cc(O)c1 | 4.4% (inactive)
CC(C)(C)SCCNC(=O)/C=C/c1ccccc1 | 2.8% (inactive)
O=C1CSC(c2ccc(Cl)cc2Cl)N1c1ccccn1 (stereo not drawn) | 22.4% (inactive)
O=C(Nc1nc(-c2ccc(Cl)cc2Cl)cs1)c1ccc(OCC2CCCO2)cc1 (stereo not drawn) | 96% (active)
COc1ccc(Br)cc1S(=O)(=O)n1ccnc1 | 3.5% (inactive)
CC(C)(C)OC(=O)CC12CCCCC1NC(=O)O2 (stereo not drawn) | -7.6% (inactive)
N=c1c(C(=O)NC2CCCC2)cc2c(=O)n3ccccc3nc2n1C1CCCC1 | 8.6% (inactive)
Cc1cccc(C)c1NC(=O)CN(C)CC(=O)Nc1cc(Cl)ccc1C#N | 6.8% (inactive)
Cc1cnc(NC(=O)NCC2CCCC(CNC(=O)Nc3ncc(C)s3)C2)s1 (stereo not drawn) | -6.9% (inactive)
CC(C)(C)c1ccc(O)c(N=Cc2cc3c(cc2[N+](=O)[O-])OCO3)c1 | -3.2% (inactive)
Cc1cc(C)n(CC(=O)N/N=C/c2cccs2)n1 | 7.5% (inactive)
Nn1c(SCC(=O)Nc2ccc(F)cc2)nnc1-c1cccnc1 | 16.8% (inactive)
COc1ccc(-c2cc(N)n(S(=O)(=O)c3ccc(F)cc3)n2)cc1OC | 1.3% (inactive)
N#CC1=C2N=C(N)c3ccccc3N2C2=C(C(=O)CCC2)C1c1ccc(Cl)cc1 (stereo not drawn) | 86.9% (inactive)
CC1=NN(c2ccccc2)C(=O)/C1=C/C=C/c1ccccc1 | 5.8% (inactive)
CCOc1ccc(Cl)cc1S(=O)(=O)N1CCC(C(=O)NCC2CCCO2)CC1 (stereo not drawn) | -1.1% (inactive)
CCOc1cc(CNCCO)cc(Br)c1OCc1ccc(Cl)cc1Cl | 11.8% (inactive)
CC(=O)N(c1ccccc1)C1CC(C)N(C(=O)c2ccccc2)c2ccccc21 (stereo not drawn) | 13.6% (inactive)

Structure (SMILES) | inhibition
COc1ccc(C(CCNCc2ccccc2)c2ccc(F)cc2)cc1 (stereo not drawn) | 37.5% (inactive)
Cc1ccccc1CC(=O)N1CCN(C(=O)C2CCCO2)CC1 (stereo not drawn) | 10.1% (inactive)
CCOC(=O)c1c(CSc2nc(C)cc(C)c2C#N)n(C)c2cc(Br)c(OC(C)=O)cc12 | 1.8% (inactive)
Cc1cc(/C=C2\SC(N)=NC2=O)c(C)n1-c1ccccc1 | -9.3% (inactive)
CCS(=O)(=O)c1ccc(-c2csc(-c3ccccc3Cl)n2)c(Cl)c1Cl | -11.1% (inactive)
CCCc1nnc2n1N=C(c1ccc(-c3cc(Cl)ccc3Cl)o1)CS2 | -0.8% (inactive)
O=C1NC(=S)N/C1=C/c1cc2c(cc1[N+](=O)[O-])OCO2 | 4.7% (inactive)
CCCNC(=O)c1ccc(C2SCC(=O)N2Cc2ccccc2)cc1 (stereo not drawn) | 0% (inactive)
CC(=O)C(Cl)C(=O)Nc1ccccc1 (stereo not drawn) | -8.1% (inactive)
O=S(=O)(/N=C/N1CCOCC1)c1ccc(Cl)cc1 | 8.2% (inactive)
Oc1ccc(C2=NN(c3ccccc3)C(c3ccc(F)cc3)C2)cc1 (stereo not drawn) | 60.3% (active)
CCCCCn1c(=O)[nH]c2cc(C(=O)NCc3ccc4c(c3)OCO4)ccc2c1=O | 31.9% (inactive)
COc1ccc(C(CCNC(C)c2ccccc2)c2ccc(F)cc2)cc1 (stereo not drawn) | 29.1% (inactive)
COc1cc(NC(=O)CSCC(=O)Nc2cc(OC)cc(OC)c2)cc(OC)c1 | -13.3% (inactive)
O=C(NNc1c(Cl)cccc1Cl)c1ccno1 | 5% (inactive)
Fc1ccc2[nH]c3c(N4CCN(c5ccccc5)CC4)ncnc3c2c1 | -5.9% (inactive)
O=C(NCCc1ccc(Cl)cc1)c1cc2ccccn2n1 | 6.6% (inactive)
N#Cc1c(N)nc2c(c1-c1cccc(O)c1)CCCCCC2 | 76% (active)
COCCNC(=O)c1cc2c(s1)-c1ccc(Cl)cc1SC2 | -8.6% (inactive)
O=C(COc1ccc(Br)cc1)NC(=S)Nc1ccccc1N1CCOCC1 | 0.7% (inactive)
O=C(CN(c1ccc(Cl)cc1)S(=O)(=O)c1ccc(Cl)c([N+](=O)[O-])c1)NCCc1ccccc1 | 5.1% (inactive)
